PubChem BioAssay AID485353 (National Center for Advancing Translational Sciences (NCATS), 2010)
Screen size: about 330,000 compounds; about 610 (0.18%) were called active. Roughly 2% stayed inconclusive and do not appear here. Calls come from the whole dose curve. The list comes from a sample in which actives are over-represented; it also holds similar structures and randomly drawn compounds. Where a call stands in place of a potency, no number is given.
Potency is the fitted concentration of half-maximal effect.

Test: qHTS of Yeast-based Assay for SARS-CoV PLP; note: nearly all actives have a fitted effect of over 55% in size
Conditions: S. cerevisiae expressing SARS-CoV PLpro; Potency: growth rescue; series mostly up to 32.9 µM
With C/C(=N\NC(=O)c1ccoc1C)c1ccccc1O the Potency was “inactive”.
With CCc1ccccc1N1C(=O)C2C3CC(=O)C(c4ccccc43)C2C1=O (stereo not given) the Potency was “inactive”.
In the case of N#Cc1ccc(-c2nc3cc(C#N)c(C#N)cc3nc2-c2ccccc2)cc1C#N, the Potency is reported as “inactive”.
In the case of COc1ccc(CCNC(=O)COC(=O)c2ncc(Cl)c(Cl)c2Cl)cc1OC, the Potency is reported as “inactive”.
In the case of C=CCn1c(C23CC4CC(CC(C4)C2)C3)n[nH]c1=S, the Potency is reported as 11.2 µM (active).
For CCOC(=O)CN1C(=O)N[C@@H](c2ccc(Br)cc2)C(C(C)=O)=C1C, the Potency was “inactive”.
With COC(=O)CCc1sc(Nc2ccc(Br)cc2)nc1-c1ccc(OC)cc1 the Potency was “inactive”.
In the case of CC1(C)Cc2nc3sc4c(SCC(=O)NC(c5ccccc5)c5ccccc5)ncnc4c3cc2CO1, the Potency is reported as “inactive”.
With CCc1ccc(-c2nn(-c3ccccc3)cc2CSC(=N)N)cc1 the Potency was “inactive”.
In the case of Cc1c2cnn(-c3ccccc3)c(=O)c2c(C)n1CCCC(=O)N1CCN(C)CC1, the Potency is reported as “inactive”.
In the case of COc1ccc(CNC(=O)c2c[nH]c3c(OC)cc(OC)cc3c2=O)cc1, the Potency is reported as “inactive”.
In the case of O=C(CN1C(=O)/C(=C\c2ccc(C(F)(F)F)cc2)Sc2ccccc21)NCc1ccco1, the Potency is reported as 12.6 µM (active).
With Nc1nonc1-n1nnc(C(=O)N/N=C/c2cc(Br)ccc2O)c1CSC1=NCCS1 the Potency was 4.47 µM (active).
With COC(=O)c1scc(C)c1NC(=O)CSc1ccc(Cl)cc1 the Potency was 0.708 µM (active).
With CCCCn1c(N)c(N(CC(C)C)C(=O)c2cnc(C)cn2)c(=O)[nH]c1=O the Potency was “inactive”.
With O=S(=O)([N-]c1nc2ccccc2nc1-[n+]1ccc(Cc2ccccc2)cc1)c1ccc(Br)s1 the Potency was “inactive”.
For COc1cccc(C(CC(=O)NCCN2CCOCC2)NS(=O)(=O)c2ccc(C)cc2)c1OC (stereo not given), the Potency was “inactive”.
In the case of CCCCCOc1ccc(/C=C/C(=O)NCCc2nc3ccccc3[nH]2)cc1OC, the Potency is reported as “inactive”.
With O=C(CN1C(=O)NC2(CCCCCCC2)C1=O)NCc1ccc(F)cc1 the Potency was “inactive”.
In the case of COc1ccc(NC(=O)Nc2ccc3c(c2)C(=O)N([C@H](C)CO)C[C@H](C)[C@@H](CN(C)C(=O)Nc2ccc4c(c2)OCO4)O3)cc1, the Potency is reported as “inactive”.
In the case of Cc1cc(C)nc(N/N=C/c2c(CO)cnc(C)c2O)n1, the Potency is reported as “inactive”.
With O=C(C(NS(=O)(=O)c1cccc2nsnc12)c1ccccc1)N1CCN(c2ccccc2)CC1 (stereo not given) the Potency was “inactive”.
In the case of COc1ccc(NC(=O)CCS(=O)(=O)c2cc3c(cc2Cl)NC(=O)CO3)cc1OC, the Potency is reported as 10 µM (active).
For CC1(c2ccc(Cl)cc2Cl)NC(=O)N(CC(=O)Nc2cccnc2Cl)C1=O (stereo not given), the Potency was “inactive”.
In the case of COc1cc(C(=O)N/C(=C\c2cn(C)c3ccccc23)C(=O)N2CCOCC2)cc(OC)c1OC, the Potency is reported as “inactive”.
With Cc1ccc(OCCC(=O)Nc2ccc(S(=O)(=O)Nc3nccs3)cc2)cc1 the Potency was “inactive”.
In the case of CCCN(CC1COc2ccccc2O1)C(=S)Nc1ccc(C)cc1 (stereo not given), the Potency is reported as “inactive”.
For CC(=O)N1N=C(c2ccncc2)OC1(Cc1ccccc1)Cc1ccccc1, the Potency was “inactive”.
In the case of CC(C)=C1C2CCC1C1C(=O)N(NC(=O)c3ccco3)C(=O)C21 (stereo not given), the Potency is reported as 2.82 µM (active).
In the case of CN(C(=O)COC(=O)CCCc1c[nH]c2ccccc12)c1c(N)n(Cc2ccccc2)c(=O)[nH]c1=O, the activity, positive = growth rescue is reported as 2.28% [at 6.58 µM] (inactive).
In the case of O=C(NCCCCCCCCCNC(=O)C(F)(F)F)C(F)(F)F, the Potency is reported as “inactive”.
In the case of COc1cccc(CNC(=O)CN(C)S(=O)(=O)c2ccc3c(c2)c(=O)n(C)c(=O)n3C)c1, the Potency is reported as 3.55 µM (active).
For CCN1C(=O)[C@@H]2[C@@H](c3ccc(-c4ccccc4)cc3)N3CCCC[C@@]3(C(=O)OC)[C@@H]2C1=O, the Potency was “inactive”.
With Nc1nonc1-n1nnc(C(=O)N/N=C\c2ccncc2)c1CN1CCCCC1 the Potency was “inactive”.
For CN1CCN(C2=NCCO2)CC1, the Potency was “inactive”.
In the case of O=C(Oc1cccc(N2C(=O)C3C4c5ccccc5C(c5ccccc54)C3C2=O)c1)c1ccco1 (stereo not given), the Potency is reported as “inactive”.
For Cn1c(SCC(=O)NC2CCCCC2)nnc1-c1ccc(N)cc1, the Potency was “inactive”.
With Cc1ccc(NC(=O)COc2ccc(-n3ccnc3)cc2)cc1Cl the Potency was “inactive”.
With CN(C(=O)CN1C(=O)NC(C)(CCc2ccccc2)C1=O)c1ccccc1 (stereo not given) the Potency was “inactive”.
For O=C(NC1CCN(S(=O)(=O)c2ccc(F)cc2)CC1)c1ccccc1, the Potency was “inactive”.
With Cc1cc(NC(=O)CS(=O)(=O)c2cn(C)c3ccccc23)no1 the Potency was “inactive”.
With Cc1nc(-c2ccc(Cl)cc2)sc1C(=O)CBr the Potency was “inactive”.
With Cc1sc(NC(=O)C2=COCCO2)c(C#N)c1C the Potency was “inactive”.
In the case of Cc1ccccc1OCc1nnc(SCC(=O)N2c3ccccc3Sc3ccc(Cl)cc32)o1, the Potency is reported as “inactive”.
For CC(C)c1c(C(=O)N/N=C/c2ccc(-c3ccccc3)cc2)nnn1-c1nonc1N, the Potency was “inactive”.
With Cc1nc(-c2ccccc2)sc1C(=O)/C=C/N(C)C the Potency was “inactive”.
For COC(=O)c1ccc(NC(=O)CN(c2ccc(C)cc2)S(=O)(=O)c2c(C)n[nH]c2C)cc1, the Potency was “inactive”.
With Cc1ccc(C(=O)COC(=O)CCN2C(=O)C3C4CCC(C4)C3C2=O)cc1C (stereo not given) the Potency was “inactive”.
For CC1(C)C2CCC1(CS(=O)(=O)NCCc1c[nH]c3ccccc13)C(=O)C2 (stereo not given), the Potency was “inactive”.
For COc1ccc(/C=N/NC(=O)c2ccncc2)cc1CN1CCCc2ccccc21, the Potency was “inactive”.
For O=C(CNC(=O)C12CC3CC(CC(C3)C1)C2)OCC(=O)N1CCCCC1, the Potency was “inactive”.
For COc1ccc(-c2cc(=O)oc3cc(OC(C)C(=O)NCC4CCC(C(=O)O)CC4)ccc23)cc1 (stereo not given), the Potency was “inactive”.
For O=C(NN1C(=O)C2C3C=CC(C3)C2C1=O)c1ccco1 (stereo not given), the Potency was “inactive”.
In the case of O=C(Cn1cnc2c(nnn2-c2ccccc2)c1=O)N1CCC(Cc2ccccc2)CC1, the Potency is reported as “inactive”.
In the case of Cc1ccccc1Cn1nc(C)c(NC(=O)C(F)(F)F)c1C, the Potency is reported as “inactive”.
With COc1ccc(NC(=O)C(=O)NCC(c2ccco2)N2CCc3ccccc3C2)cc1 (stereo not given) the Potency was “inactive”.
In the case of O=C(CN1C(=O)/C(=C/c2ccccc2F)Sc2ccccc21)NCc1cccnc1, the Potency is reported as “inactive”.
With O=C(CCc1nnc(CCCCc2ccccc2)o1)NC(c1cccnc1)C(F)(F)F (stereo not given) the Potency was “inactive”.
With CCC(=O)Nc1c(C)n[nH]c1C the Potency was 10 µM (active).
In the case of CC(C)(Oc1ccc(Cl)cc1)C(=O)OCC(=O)NCCc1ccc(S(N)(=O)=O)cc1, the Potency is reported as “inactive”.
With COC(=O)c1ccc(/C=N/OCC(=O)Nc2cc(F)ccc2F)cc1 the Potency was “inactive”.
For CC(=O)NC(c1cccs1)c1cc(Br)c2cccnc2c1O (stereo not given), the Potency was “inactive”.
In the case of Cc1ccc(S(=O)(=O)N2[C@@H](c3cccc(Cl)c3)C(C(=O)O)=CC[C@H]2c2ccc(Cl)c(Cl)c2)cc1, the Potency is reported as “inactive”.
For Nc1ccccc1SC(C[N+](=O)[O-])c1ccccc1 (stereo not given), the Potency was “inactive”.
For COc1ccccc1N1CCN(C(CNC(=O)Oc2ccccc2)c2cccnc2)CC1 (stereo not given), the Potency was “inactive”.
In the case of CN(c1ccc2nc3ccccc3c(=O)n2n1)C1CCCCC1, the Potency is reported as “inactive”.
In the case of CC(C)CC(=O)c1c[nH]c(C(=O)NCc2ccccc2)c1, the Potency is reported as “inactive”.
In the case of Cc1[nH]n(-c2ccc([N+](=O)[O-])cc2)c(=O)c1C=NCCN1CCN(C(=O)c2ccccc2F)CC1, the Potency is reported as “inactive”.
In the case of CN(C)C(=O)N1CCNCC1, the Potency is reported as “inactive”.
For Cc1cc(C)c2nc3nc(C)cc(C)c3c(N)c2c1, the Potency was “inactive”.
With CCCCC(=O)N(c1ccc(OC)cc1)C1C=CS(=O)(=O)C1 (stereo not given) the Potency was “inactive”.
With Cc1ccc(N=C2NC(=O)/C(=C/C=C/c3ccco3)S2)cc1C the Potency was “inactive”.
With C=CCn1c(-c2sc(-c3ccccc3)nc2C)n[nH]c1=S the Potency was “inactive”.
With CCCCNc1nc2ccccc2nc1NS(=O)(=O)c1cccs1 the Potency was “inactive”.
In the case of CCCCNC(=O)N(O)C1N(/N=C/c2ccccc2O)C(=S)SC1(C)C (stereo not given), the Potency is reported as “inactive”.
In the case of Cc1nc2c(C(=O)NCc3cccs3)cnn2c(C)c1Cc1ccc(F)cc1, the Potency is reported as “inactive”.
In the case of O=C(CSC(=S)N1CCOCC1)c1ccccc1, the Potency is reported as “inactive”.
With Cc1cccc(C)c1NC1=NC(=S)N(c2ccc(N(C)C)cc2)C1(C)C the Potency was “inactive”.
With C/C(=N\NC(=O)c1cccc([N+](=O)[O-])c1)c1cccnc1 the Potency was “inactive”.
With Cc1ccc(N2C(=O)S/C(=C/c3cn(C)c4ccccc34)C2=O)cc1 the Potency was “inactive”.
In the case of COc1cc(/C=N/NC(=O)c2ccoc2C)ccc1OCCN1CCCCC1, the Potency is reported as “inactive”.
In the case of CC1(C(=O)OCC(=O)Nc2ncc(Cl)cc2Cl)CC1(Cl)Cl (stereo not given), the Potency is reported as “inactive”.
For C=CCn1c(SCC(=O)NC)nnc1C12CC3CC(CC(C3)C1)C2, the Potency was “inactive”.
For COc1ccc2cc(-c3[nH]ncc3CNCCn3nc(C)cc3C)ccc2c1, the Potency was “inactive”.
With O=C(NCCCn1ccnc1)C(=O)NCC1OCCN1S(=O)(=O)c1cc(F)ccc1F (stereo not given) the Potency was “inactive”.
With COc1ccc(CCN2CC(C(=O)NCCN3CCNC3=O)CCC2=O)cc1 (stereo not given) the Potency was “inactive”.
For O.O.O.O=S(=O)([O-])OC[C@H]1O[C@@H](O[C@]2(COS(=O)(=O)[O-])O[C@H](OS(=O)(=O)[O-])[C@@H](OS(=O)(=O)[O-])[C@@H]2OS(=O)(=O)[O-])[C@H](OS(=O)(=O)[O-])[C@@H](OS(=O)(=O)[O-])[C@@H]1OS(=O)(=O)[O-].[Al], the Potency was “inactive”.
In the case of CSc1nc(-c2ccco2)nn1C(=O)c1ccccc1Cl, the Potency is reported as “inactive”.
For COC(=O)[C@]1(C)CCC[C@@]2(C)C3CC[C@]4(OC(C)=O)C[C@@]3(CCC21)CC4=NO (stereo not given in full), the Potency was “inactive”.
For CCOC(=O)c1c(N)c(C#N)nn1-c1ccccc1C(=O)OC, the Potency was “inactive”.
With CCn1c(=O)c(=O)n(CC)c2cc(N3CCCCC3)c(NC(=O)c3ccc(Cl)cc3)cc21 the Potency was “inactive”.
With Nc1ccc(Nc2cc(O)c3ncccc3c2)cc1 the Potency was “inactive”.
In the case of CC(NC(=S)Nc1ccccc1)C1COc2ccccc2O1 (stereo not given), the Potency is reported as 10 µM (active).
For CCOC(=O)[C@@H]1[C@H]2COc3cc(OC)ccc3[C@H]2N2C(=O)N(c3ccc(F)cc3)C(=O)[C@]12C, the Potency was “inactive”.
With COc1ccc(N(C(=O)CNC(=O)c2ccco2)C(C(=O)NCC2CCCO2)c2ccccc2)cc1Cl (stereo not given) the Potency was “inactive”.
